# Screens (PubChem)
# The list is not random: actives were taken first. Their share in the collection is about 2.5%.
# Pol eta inh = inhibitors of human DNA polymerase eta | AID 588591 | 390,000 tested, 1.2% active | Q9Y253 | Potency, µM (doses to about 114 µM), for inactives: at the top dose activity change, negative = inhibition, usual class: inhibitors | recombinant Pol eta, fluorescent DNA replication assay; further: on the % scale 0 is the no-effect control and ±100 the full control effect
#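 Fluorescent replication assay: 50 nM final substrate added after a 15 min room-temperature compound preincubation with 10 nM enzyme. Signal taken at 0 min and again at 10 min.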
# Pol iota inh = blocks human DNA polymerase iota activity; Potency, µM (doses to about 115 µM), for inactives: top-dose activity, negative = inhibition, hits mostly inhibitors; 390,000 tested, 1% active; Pol iota fluorescent replication assay, 10 min
# Target sequence (Q9UNA4 whole entry, looked up): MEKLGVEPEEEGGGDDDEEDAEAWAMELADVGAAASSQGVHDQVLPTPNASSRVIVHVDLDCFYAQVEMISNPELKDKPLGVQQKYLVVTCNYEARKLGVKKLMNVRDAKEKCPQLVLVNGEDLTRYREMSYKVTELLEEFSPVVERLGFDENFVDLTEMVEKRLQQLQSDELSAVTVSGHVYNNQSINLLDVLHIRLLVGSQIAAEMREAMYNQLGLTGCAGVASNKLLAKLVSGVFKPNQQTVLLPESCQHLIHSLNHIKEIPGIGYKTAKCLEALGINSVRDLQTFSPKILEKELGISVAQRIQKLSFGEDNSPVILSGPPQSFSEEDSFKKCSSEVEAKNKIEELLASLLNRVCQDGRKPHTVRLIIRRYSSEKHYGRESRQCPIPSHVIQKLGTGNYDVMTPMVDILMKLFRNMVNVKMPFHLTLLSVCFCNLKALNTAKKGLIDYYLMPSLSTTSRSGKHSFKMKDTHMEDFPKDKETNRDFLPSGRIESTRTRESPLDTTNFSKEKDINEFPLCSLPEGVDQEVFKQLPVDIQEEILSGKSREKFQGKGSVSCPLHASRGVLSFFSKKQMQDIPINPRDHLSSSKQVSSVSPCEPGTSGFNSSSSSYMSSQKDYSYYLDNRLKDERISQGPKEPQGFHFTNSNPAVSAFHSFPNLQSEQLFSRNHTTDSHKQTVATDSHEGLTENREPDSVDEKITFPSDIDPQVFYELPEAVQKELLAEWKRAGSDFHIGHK
#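 Pol iota at 10 nM preincubated 15 min with compounds at room temperature; reaction started with fluorescent substrate, 50 nM final. Fluorescence read kinetically at 0 and 10 min; buffer-only wells as negative control.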
# Pol kappa inh = blocks human DNA polymerase kappa activity; Q9UBT6; purified Pol kappa, fluorescent DNA synthesis assay, 10 min; Potency, µM (top dose mostly 107 µM), for the others: at the highest dose activity, negative = inhibition, usual class: inhibitors; 400,000 tested, 0.53% active; further: on the % scale 0 is the no-effect control and ±100 the full control effect
#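 Kinetic fluorescence readout at 0 and 10 min followed reaction start with substrate at 50 nM final. Beforehand, enzyme (10 nM Pol kappa) stood 15 min with compound at room temperature; buffer-only wells were negative controls.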
# POLB inh = DNA polymerase beta (human) inhibition | P06746 | Pol beta primer extension/strand displacement, fluorescence kinetic | Potency, µM (series often up to 114 µM), for the others: top-dose activity change, negative = inhibition, actives largely listed as inhibitors | 340,000 tested, 1.3% active | AID 485314; further: on the % scale 0 is the no-effect control and ±100 the full control effect
#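 Curves were derived by four-parameter Hill fits of normalized qHTS data. The kinetic fluorescent primer-extension read was taken at 0 and 10 min after 50 nM substrate, following a 15 min room-temperature preincubation of 10 nM enzyme with compounds.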
# APEX1 inh = inhibitors of human APE1 endonuclease | P27695 | Potency, µM (titrated, usually from 65.8 µM), inactives show at the top dose activity change, negative = inhibition, most hits filed as inhibitors | 350,000 tested, 0.35% active | recombinant APE1, TAMRA/BHQ-2 abasic DNA cleavage fluorescence;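 further: plate controls were vehicle for no effect and reference inhibitor for full effect; nearly all actives have a fitted effect of over 55% in size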
#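 Kinetic fluorescence read (525 ex/598 em nm, three reads 60 s apart) of AP-site incision; signal = third minus first read. Enzyme 0.75 nM, dual-labelled THF duplex 50 nM, compound preincubation 15 min RT.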
# L3MBTL1 block = inhibitors of human L3MBTL1; Q9Y468; AlphaScreen L3MBTL1–H3K9me1 peptide binding; Potency, µM (series often up to 57.1 µM), inactives show top-dose activity, negative = inhibition, hits mostly inhibitors; 230,000 tested, 0.66% active; AID 485360; further: on the % scale 0 is the no-effect control and ±100 the full control effect; nearly all actives have a fitted effect of over 60% in size
#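 L3MBTL1 50 nM + b-AHA-H3(1-15)K9me1 75 nM, 30 min RT; compound added, 30 min RT; streptavidin donor/Ni-chelate acceptor beads 10 ug/mL each final, 30 min RT dark; AlphaScreen read.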
# The depositor's hits bear a star; ? = inconclusive; / = not tested or not shown; [ ] = dose if it differs, or a comment. The call rests on the fitted dose curve; in most records, active means well fitted curve in the direction sought with a large enough effect; inconclusive means small, poorly fitted or top-dose-only effect, or another doubt; inactive means no such curve, though single readings can be large; an effect the other way counts as inactive or inconclusive. Potency means the concentration at half of the fitted maximal effect.
SMILES,Pol eta inh,Pol iota inh,Pol kappa inh,POLB inh,APEX1 inh,L3MBTL1 block
CC(/C=N/n1c(-c2ccccc2)n[nH]c1=S)=C\c1ccco1,?,-14%,-5%,?,-2%,-4%
COc1ccc(C2=NC(C)(C)N(CC(=O)Nc3cccc(C)c3)C2=O)cc1,/,1%,-1%,-27%,/,/
COc1ccc(C(O)(c2ccccc2)C(C(=O)O)c2ccccc2)cc1 (configuration not stated),-17%,17%,-5%,/,/,/
COc1ccc(NC(=O)c2ccc(NC(=O)CSc3nccc(=O)[nH]3)cc2)cc1,25µM*,2%,-10%,13%,2%,/
COc1cc(N)c2ncccc2c1SC,-22%,/,/,/,/,/
CC1=NN(c2ccccc2)C(=O)C1N=Nc1ccccc1 (configuration not stated),-27%,57%,-11%,32%,2%,-28%
COc1cccc2cc(C(=O)C3=C(O)C(=O)N(Cc4ccco4)C3c3cccnc3)oc12 (configuration not stated),3.5µM*,4%,-12%,-1%,-2%,/
Cc1ccccc1C(=O)N/N=C/c1ccc([N+](=O)[O-])s1,-6%,?,-6%,-2%,3%,/
CCCCC#CC1C=CC(Oc2cc(OC)c(OC)c(OC)c2)C(CO)O1 (configuration not stated),/,/,/,/,7%[12.4 µM],/
O=C(O)c1ccccc1-n1ncc2c1/C(=C/c1ccc(Cl)cc1)CC2,/,/,/,40µM*,?,-20%
COc1cccc(NC(=O)c2c(C)nn(-c3cccc(C)c3)c2-n2cccc2)c1,-18%,-2%,-1%,-1%,/,/
COc1ccc(-c2cc(=O)c3c(C)cc(O)cc3o2)cc1,?,20µM*,?,/,/,/
COc1cc(-c2noc(-c3ccc(N4CCCCC4)c([N+](=O)[O-])c3)n2)cc(OC)c1OC,-20%,-28%,-31%,45µM*,/,/
Cc1cc(C)cc(NC(=O)CSc2cc(C)[nH]c(=O)n2)c1,1%,14%,-6%[60.1 µM],16%,/,/
COc1ccc(-n2nc(C(=O)N3CCN(c4cccc(C)c4)C(C)C3)c3c4ccccc4n(C)c3c2=O)cc1 (configuration not stated),/,18%,-9%,13%,/,/
O=C(O)c1ccc(Nc2c3ccccc3nc3ccccc23)cc1,-10%,111%,-14%,-2%,-13%,/
Cc1c(C(=O)O)cccc1[N+](=O)[O-],-9%,-18%,0%,/,-8%,0%
Cc1ccc(NC(=O)CS(=O)CC(=O)Nc2ccc3c(c2)OCO3)cc1Cl (configuration not stated),?,?,-29%,50µM*,-9%,-21%
COC(=O)N/N=C/c1cc(Br)ccc1O,-15%,-7%,-8%,16µM*,0%,-8%
CCOc1ccc(-n2c(C)cc(/C=C3/C(=N)N4C(=NC3=O)SN=C4S(C)(=O)=O)c2C)cc1,40µM*,7%,-18%,?,4%,/
COc1cc2sc3ccc(-c4ccc5[nH]ccc5c4)cc3c(=O)c2cc1OC,-6%,79µM*,-44%,/,/,/
COc1cccc2c1C(=O)c1c(O)c3c(c(O)c1C2=O)C[C@@](O)(C(=O)CO)C[C@@H]3OC1C[C@@H](N)[C@H](O)[C@H](C)O1 (some centres not stated),/,/,18µM*,/,10µM*,/
COc1ccc(C(=O)NCC(=O)OCc2ccc(Br)cc2)cc1,-6%,-22%,3%,21%,0%,11%
